ChEMBL document CHEMBL1157539, “Thousands of chemical starting points for antimalarial lead identification” (Nature, 2010)

Legend:
Assay type in all cases: functional
[1] = tested on: Plasmodium falciparum; test: GSK_TCMDC: Inhibition of Plasmodium falciparum 3D7 in whole red blood cells, using parasite LDH activity as an index of growth. Test compounds present at 2uM
[2] = tested on: Plasmodium falciparum; test: GSK_TCMDC: Inhibition of Plasmodium falciparum Dd2 in whole red blood cells, using parasite LDH activity as an index of growth. Test compounds present at 2uM
[3] = tested on: HepG2; test: GSK_TCMDC: Percent inhibition of human HepG2 cell line. Test compounds present at 10uM.

| Compound | Inhibition [1] [%] | Inhibition [2] [%] | Inhibition [3] [%] |
| --- | --- | --- | --- |
| O=C(NCCc1ccccc1F)c1cc(Br)cc(N2CCN(c3ccncc3)CC2)c1.O=C(O)C(F)(F)F | 97 | 67 | 29 |
| O=C(CSc1cccc[n+]1[O-])c1ccc(Cc2ncc(C(F)(F)F)cc2Cl)s1 | 99 | 0 | 13 |
| Cc1cccc2nc(O)c([N+](=O)[O-])c(O)c12 | 95 | 0 | 0 |
| CS(=O)(=O)c1ccc(-c2cnc(N)c(-c3ccc(O)cc3)c2)cc1 | 84 | 94 | 38 |
| CN(C)c1ccc(CN2CCC(NC(=O)c3ccc(-c4cccc(F)c4)s3)CC2)cc1.O=C(O)C(F)(F)F | 91 | 18 | 55 |
| Br.CCCC1N=C(N)N=C(N)N1c1ccc(C)c(C)c1 (stereo not given) | 95 | 0 | 7 |
| CCN1CCN(c2cc(C)c3cc(NC(=O)c4cncc(Br)c4)ccc3n2)CC1 | 97 | 63 | 3 |
| COc1ccc(N2CCN(CCCCNCc3ccc(NC(=O)c4cc(Cl)cc(Cl)c4)cc3)CC2)c(OC)c1 | 100 | 99 | 39 |
| COc1ccc2ncc(C#N)c(CCN3C4CCC3CC(NCc3ccc5c(n3)NC(=O)CS5)C4)c2c1.Cl (stereo not given) | 95 | 27 | 6 |
| C=CCn1c(C)cc(C(=O)COc2ccc(S(=O)(=O)N3CCOCC3)cc2[N+](=O)[O-])c1C | 94 | 5 | 0 |
